Cardio protect = cardioprotection against H2O2-induced cell death, primary screen, uHTS, H9c2 cells, ATPLite luminescence | H9c2 cardiomyocytes, H2O2 injury protection, 2 h | protection from H2O2 cell death, % at 20 µM | 360,000 compounds, 0.63% hits | AID 588492, 2011;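 active = compounds giving at least 50% protection of heart cells from peroxide-induced death in the single-dose screen, raw or plate-pattern-corrected value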;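 note: 0% = DMSO wells with peroxide and 100% = DMSO wells without peroxide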
APOBEC3G inh = APOBEC3G DNA deaminase inhibitors, primary screen, biochemical, fluorescence, single-stranded DNA substrate, uHTS | DNA dC->dU-editing enzyme APOBEC-3G (Homo sapiens), Q9HC16 | recombinant A3G, ssDNA deamination FAM/TAMRA fluorescence | inhibition, % at 20 µM | 330,000 compounds, 0.28% hits | AID 493012, 2011;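 active = inhibition of at least 40% at 20 µM, with no more than 30% in the related APOBEC3A deaminase screen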;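 note: plate controls were DMSO wells with A3G for no effect and wells lacking A3G enzyme for full effect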
Target sequence (Q9HC16 whole entry, looked up): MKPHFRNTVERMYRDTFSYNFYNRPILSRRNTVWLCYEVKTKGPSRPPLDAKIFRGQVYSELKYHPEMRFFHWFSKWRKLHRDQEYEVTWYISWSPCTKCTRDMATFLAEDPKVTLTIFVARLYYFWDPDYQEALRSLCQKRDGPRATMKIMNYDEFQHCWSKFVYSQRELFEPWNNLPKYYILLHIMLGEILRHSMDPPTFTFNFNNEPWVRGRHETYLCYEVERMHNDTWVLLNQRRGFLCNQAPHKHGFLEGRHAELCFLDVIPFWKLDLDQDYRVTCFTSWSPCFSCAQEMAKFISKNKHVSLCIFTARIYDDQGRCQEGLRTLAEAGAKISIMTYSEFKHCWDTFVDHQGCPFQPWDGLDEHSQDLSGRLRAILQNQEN
TAG inh = inhibitors of triacylglycerol accumulation, primary screen, cell-based, uHTS, fluorescence, H9c2; 230,000 compounds, 0.66% hits; H9c2 cells, Nile Red lipid (TAG) fluorescence; cells loaded with 200 µM oleic acid; AID 651582, 2012; inhibition, % at 12.5 µM;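 active = pattern-corrected inhibition of lipid staining of at least 50% with the nuclear-stain viability signal not falling by more than 50%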;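 note: 0% = DMSO wells and 100% = triacsin C control wells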
NadD inh = inhibitors of S. aureus NadD, primary screen, biochemical, colorimetric, uHTS; Nicotinate-nucleotide adenylyltransferase NadD (Staphylococcus aureus N315); purified NadD enzyme, colorimetric absorbance read-out; inhibition, % at 20 µM; 360,000 compounds, 0.78% hits; AID 602399, 2012; in the data active = inhibition above about 26%
PfG6PD inh = PfG6PD enzyme inhibitors, primary screen, biochemical, fluorescence intensity, uHTS | PfGluPho enzyme, NADPH resazurin-diaphorase fluorescence | inhibition, % at 20 µM | 350,000 compounds, 0.78% hits | AID 504690, 2011;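 active = inhibition reaching at least a set limit at 20 µM in the primary screen, cut at about 59% in these data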;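 note: 0% = DMSO wells with substrate and 100% = DMSO wells lacking glucose-6-phosphate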
APOBEC3A inh = APOBEC3A ssDNA deaminase inhibitors, primary screen, selectivity assay for APOBEC3G inhibitor project, biochemical, FAM/TAMRA oligo cleavage fluorescence; AID 493011, 2011; DNA dC->dU-editing enzyme APOBEC-3A (Homo sapiens), P31941; inhibition, % at 20 µM; recombinant A3A, FAM/TAMRA ssDNA deamination fluorescence; 330,000 compounds, 0.41% hits;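 active = at least 40% inhibition at 20 µM here, with at most 30% in a related deaminase screen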;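 note: plate controls were A3A with DMSO for no effect and wells lacking A3A enzyme for full effect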
PfG6PD confirm = PfG6PD inhibitors, hit retest, confirmation, biochemical, fluorescence intensity, single concentration; shares compounds with PfG6PD inh; recombinant PfGluPho, NADPH-diaphorase-resazurin fluorescence; inhibition, % at 20 µM; 2,400 compounds, 34% hits;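 active = inhibition of at least 50% at 20 µM in any single replicate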;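 note: 0% = DMSO with substrate and 100% = DMSO lacking glucose-6-phosphate substrate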
Diaphorase 10uM = diaphorase inhibitors and chemical oxidizers, confirmation, counter-screen for P. falciparum G6PD inhibitor project, biochemical, fluorescence intensity, 10 µM NADPH; shares compounds with PfG6PD inh; diaphorase-coupled resazurin reduction, NADPH 10 uM; inhibition, % at 20 µM; 820 compounds, 39% hits; AID 504862, 2011;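 active = average inhibition reaching 50% or more with the compound at 20 µM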;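 note: resorufin red fluorescence formed as diaphorase reduces resazurin using NADPH; 0% = DMSO with enzyme and 100% = DMSO without enzyme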
Diaph ctr 30uM = diaphorase inhibitors and chemical oxidizers, confirmation, counter-screen for P. falciparum G6PD inhibitor project, biochemical, fluorescence intensity, 30 µM NADPH; shares compounds with PfG6PD inh; Diaphorase/resazurin coupled assay, resorufin fluorescence; inhibition, % at 20 µM; 820 compounds, 29% hits; AID 504863, 2011;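 active = inhibition averaging 50% or more, tested at 20 µM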;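 note: 0% = DMSO with enzyme and 100% = DMSO wells lacking diaphorase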
NadD conf = inhibitors of S. aureus NadD, confirmation, biochemical, colorimetric, single concentration; inhibition, % at 20 µM; 2,000 compounds, 13% hits; purified S. aureus NadD, colorimetric enzyme assay; shares compounds with NadD inh; in the data active = inhibition mostly above about 42%, no sharp cut-off; inactive = mostly below about 42%
H9c2 TAG conf = triacylglycerol accumulation inhibitors, retest, confirmation, cell-based, single concentration, Nile Red fluorescence, H9c2 | shares compounds with TAG inh | inhibition, % at 12.5 µM | H9c2 lipid accumulation; cells loaded with 200 µM oleic acid | 990 compounds, 71% hits;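 active = mean inhibition across replicates of 40% or more; inactive = mean inhibition below 40%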;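 note: plate controls were DMSO only wells for no effect and Triacsin C treated wells for full effect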
Numbers without * were called inactive. Most compounds without a hit are left out; they make up all but 2.9% or so of the library.

`O=S(c1ccccc1O)S(=O)c1ccccc1O` (stereo unspecified) gave Cardio protect 15.2, TAG inh 3.6, NadD inh 39.2*, PfG6PD inh 93.7*, PfG6PD confirm 74.8*, Diaphorase 10uM -15.0, Diaph ctr 30uM -9.3 and NadD conf 68.0*.
COc1ccc(NC(=O)C2c3ccccc3OCC(=O)N2Cc2ccc3c(c2)OCO3)cc1 (stereo unspecified) was read as NadD inh -1.2.
COc1ccc(CNC(=O)c2cccc3c(-c4cnn(C)c4)coc23)cc1OC was read as Cardio protect -6.2, TAG inh -38.2 and NadD inh 2.0.
For COC(=O)c1ccc(CSc2nc3ccc(Cl)cc3[nH]2)o1 the results were APOBEC3G inh -7.8, PfG6PD inh 51.1 and APOBEC3A inh 0.3.
For CCSC1=C(C#N)C(c2ccc(C)o2)CC(=O)N1 (stereo unspecified) the results were Cardio protect 2.5, APOBEC3G inh -3.0, TAG inh 9.8, NadD inh -6.6, PfG6PD inh -12.9 and APOBEC3A inh -7.8.
For N#C/C(=C\c1cccc(Oc2ccc(C(F)(F)F)cc2[N+](=O)[O-])c1)c1nc2ccccc2[nH]1 the results were Cardio protect -19.9, APOBEC3G inh 0.5, TAG inh 1.8, NadD inh 38.4*, PfG6PD inh 10.3, APOBEC3A inh 1.6 and NadD conf 9.6.
For NS(=O)(=O)c1ccc(Nc2nc(-c3cccc([N+](=O)[O-])c3)cs2)cc1 the results were Cardio protect 29.0, APOBEC3G inh -7.2, TAG inh 32.1, NadD inh 19.7, PfG6PD inh 8.6 and APOBEC3A inh 0.9.
For O=C(Nc1ccc(N2CCCC2)cc1)c1ccc2ccccc2c1 the results were Cardio protect 1.3, APOBEC3G inh 0.6, NadD inh 33.6*, PfG6PD inh 25.2, APOBEC3A inh -3.1 and NadD conf 11.8.
`O=C1NC[C@H](Cc2ccccc2)N(C[C@@H]2CCCN2C[C@H](Cc2ccc(O)cc2)N2C[C@H](Cc3ccccc3)N(CCc3ccccc3)C(=O)C2=O)C1=O` gave NadD inh 30.3* and NadD conf 32.1.
